In PMC7826789 (International Journal of Molecular Sciences, 2021):

Test system: CAMK1
Settings: Compound Concentration (nM):1000
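Also: KINOMEscan scanMAX binding as percent activity remaining versus control; lower means stronger binding.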

Percent Control, inactive:
O=C(Nc1n[nH]c2nc(-c3ccc(O)cc3)c(Br)cc12)C1CC1 [SB-725317] 100%
COc1cccc(-c2c[nH]c3c(N/N=C/c4ccncc4)ncnc23)c1 [GW814408X] 100%
Cl.O=C(O[C@H]1CN[C@H](C#Cc2cc3ncnc(Nc4ccc5c(cnn5Cc5ccccc5)c4)c3s2)C1)N1CCOCC1 [GSK200398A] 100%
CCS(=O)(=O)c1ccc(OC)c(Nc2ncc(-c3cccc(OC)c3)o2)c1 [GW580509X] 87%
COc1ccc2cc(-c3c(-c4ccncc4)nc(-c4ccc(S(C)(=O)=O)cc4C)n3C)ccc2c1 [SB-633825] 93%
COc1ccc(COc2ccc(Cc3cnc(N)nc3N)cc2OC)cc1 [GW632580X] 100%
C[C@@H](Oc1cc(-n2cnc3ccc(OC4CCN(C)CC4)cc32)sc1C(N)=O)c1ccccc1Cl [GSK579289A] 55%
CCS(=O)(=O)c1ccc(OC)c(Nc2ncc(-c3cccc(F)c3)o2)c1 [GW621970X] 100%
COc1cc(N2CCN(C(C)C)CC2)ccc1Nc1nc(Nc2ccc(F)cc2C(=O)NC[C@@H](O)CO)c2cc[nH]c2n1 [GSK1392956A] 73%
COc1cc2ncn(-c3cc(O[C@H](C)c4ccccc4Cl)c(C(N)=O)s3)c2cc1OC [GSK237701A] 86%
Cl.O=C(Nc1ccc(Oc2ccc3[nH]c(NC(=O)c4ccccc4)nc3c2)cc1)Nc1cc(C(F)(F)F)ccc1F [GW709042A] 95%
COc1cc(C)c(N(C)C(=O)CN(C)C)cc1Nc1nc(Nc2cccc(F)c2C(N)=O)c2cc[nH]c2n1 [GSK2219385] 97%
CCc1ccc(Oc2nccc(-c3c(-c4ccc(F)cc4)ncn3C3CCNCC3)n2)cc1 [SB-242719] 90%
CC1=C(C(=O)Nc2ccc3[nH]ncc3c2)C(c2ccc3ccccc3c2)CC(=O)N1 (stereo not shown) [GSK270822A] 83%
Nc1ncnc2occ(-c3ccc(NC(=O)Nc4cc(C(F)(F)F)ccc4F)cc3)c12 [GW770249X] 77%
O=C1Nc2ccc(C(=O)c3ccco3)cc2C1=Cc1cc(Cl)c(O)c(Cl)c1 [GW406108X] 63%
COc1ccc2[nH]c3c4[nH]c5ccc(OC)cc5c4c4c(c3c2c1)C(=O)NC4=O [GW296115X] 80%
CN(C)CCNC(=O)Nc1ccc(N(C)c2ccnc(Nc3ccc(CS(C)(=O)=O)cc3)n2)cc1.Cl [GW830900A] 100%
Cl.c1ccc(Cc2nc3ccc(Nc4ncnc5ccccc45)cc3[nH]2)cc1 [GR269666A] 90%
COc1ccc2c(-c3ccnc(Nc4cccc(OC(F)(F)F)c4)n3)cnn2n1 [GW810372X] 100%
COc1cccc(-n2ncc3c(N/N=C/c4ccncc4)ncnc32)c1 [GW784752X] 99%
COc1cc(/C=N/Nc2ncnc3[nH]ncc23)ccc1O [GW578748X] 100%
NS(=O)(=O)c1ccc(N/N=C2\C(=O)Nc3ccc(C(=O)NCCc4c[nH]cn4)cc32)cc1 [GW300660X] 100%
NS(=O)(=O)c1ccc(N/N=C2\C(=O)Nc3ccc(-c4cnco4)cc32)cc1 [GW276655] 74%
NS(=O)(=O)c1ccc(Nc2ncc(-c3ccccc3)o2)cc1 [GW572399X] 78%
C/C(Nc1ccc(S(N)(=O)=O)cc1)=C1/C(=O)Nc2ccccc21 [GW335962X] 52%
Cl.O=S1CCN(Cc2ccc(-c3ccc4ncnc(Nc5ccc(OCc6ccccc6)c(F)c5)c4c3)o2)CC1 [GW576924A] 100%
CN(C)c1cc2c(Nc3ccc4c(cnn4Cc4ccccc4)c3)ncnc2cn1 [GW282974X] 95%
CCn1c(-c2nonc2N)nc2c(C#CC(C)(C)O)nc(OCCNC)cc21.Cl [GSK949675] 100%
CC(C)COC(=O)c1ccc2c(c1)/C(=C/Nc1ccc(S(N)(=O)=O)cc1)C(=O)N2 [GW416981X] 100%
CC1=C(C(=O)Nc2ccc3[nH]ncc3c2)C(c2ccc(Cl)c(Cl)c2)CC(=O)N1 (stereo not shown) [GSK299115A] 87%
NS(=O)(=O)c1ccc(N/N=C2\C(=O)Nc3ccc(Cl)cc32)cc1 [GW280670X] 100%
COc1cc(C=NNc2ncnc3c2cnn3-c2ccccc2)ccc1O [GW513184X] 100%
COc1cc2ncnc(Nc3ccc4c(cnn4Cc4ccccc4)c3)c2cc1OC.Cl [GW282449A] 100%
COC(=O)Nc1nc2ccc(Oc3ccc(NC(=O)Nc4cc(C(F)(F)F)ccc4F)cc3)cc2s1.Cl [GW693917A] 88%
NS(=O)(=O)c1ccc(N/N=C2\C(=O)Nc3ccc(C(=O)NCc4ccncc4)cc32)cc1 [GW300657X] 85%
Cl.O=C(Nc1ccc(Oc2ccc3[nH]c(NC(=O)c4ccco4)nc3c2)cc1)Nc1cc(C(F)(F)F)ccc1F [GW683134A] 59%
